# Laboratory results: paper PMC4336329 (PLoS ONE, 2015)
# In all, about 310,000 compounds went through this assay and about 14,000 (4.5%) showed an effect of 50% or more. Effects have a minus sign here. The full list was thinned out, with strong results kept by preference.
# Target: human ether-à-go-go-related gene (hERG) potassium channel (human, UniProt Q12809)
# Experiment: primary screen, population patch clamp on CHO cells stably expressing hERG; higher = less effect of the substance
# 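Also: peak tail current of the secondary pulse compared with the same well before compound.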
# Chain of human ether-à-go-go-related gene (hERG) potassium channel (Q12809 whole entry, looked up): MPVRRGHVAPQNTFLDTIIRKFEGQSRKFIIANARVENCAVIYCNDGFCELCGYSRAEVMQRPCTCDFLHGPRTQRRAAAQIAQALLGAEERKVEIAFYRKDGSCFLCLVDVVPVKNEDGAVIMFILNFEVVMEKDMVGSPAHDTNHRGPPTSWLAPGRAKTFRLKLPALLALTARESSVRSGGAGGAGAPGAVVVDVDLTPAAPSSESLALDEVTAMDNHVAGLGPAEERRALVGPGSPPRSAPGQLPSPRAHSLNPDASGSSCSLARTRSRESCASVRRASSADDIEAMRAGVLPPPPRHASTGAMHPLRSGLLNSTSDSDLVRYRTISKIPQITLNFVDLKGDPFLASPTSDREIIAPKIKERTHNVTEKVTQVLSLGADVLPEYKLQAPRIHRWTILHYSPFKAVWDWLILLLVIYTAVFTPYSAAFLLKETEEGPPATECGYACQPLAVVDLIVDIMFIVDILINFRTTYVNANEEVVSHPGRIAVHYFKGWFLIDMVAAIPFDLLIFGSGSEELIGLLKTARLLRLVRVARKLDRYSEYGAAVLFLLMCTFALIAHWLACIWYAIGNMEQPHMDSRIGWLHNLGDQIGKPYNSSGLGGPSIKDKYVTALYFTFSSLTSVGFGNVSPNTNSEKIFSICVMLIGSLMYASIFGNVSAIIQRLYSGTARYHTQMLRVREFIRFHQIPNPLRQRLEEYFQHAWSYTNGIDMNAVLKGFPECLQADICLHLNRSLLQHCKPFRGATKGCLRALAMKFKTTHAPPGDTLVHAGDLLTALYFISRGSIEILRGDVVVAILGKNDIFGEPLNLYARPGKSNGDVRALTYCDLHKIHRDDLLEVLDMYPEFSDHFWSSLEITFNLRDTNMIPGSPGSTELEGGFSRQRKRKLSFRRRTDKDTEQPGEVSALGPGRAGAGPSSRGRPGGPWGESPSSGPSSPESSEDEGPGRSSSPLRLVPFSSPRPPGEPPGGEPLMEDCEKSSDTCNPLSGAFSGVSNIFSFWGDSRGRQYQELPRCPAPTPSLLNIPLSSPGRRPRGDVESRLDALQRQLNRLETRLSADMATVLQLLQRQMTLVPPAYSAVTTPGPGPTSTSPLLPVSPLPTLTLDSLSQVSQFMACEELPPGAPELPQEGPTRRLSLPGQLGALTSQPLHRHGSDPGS
row,Structure (SMILES),"hERG current change (%, negative = inhibition) at 10uM [%]"
1,O=C(Nc1ccccc1N1CCCCC1)C1CCN(C(=O)c2ccc(Cl)cc2)CC1,-69.9
2,FC(F)(F)c1cc(-c2ccco2)nc(N2CCN(c3ccccc3)CC2)n1,1.67
3,Cc1nc2ccccc2n1CCc1nc2c3ccccc3nc(SCC(=O)NCc3ccco3)n2n1,-60
4,Clc1ccc2c(c1)-c1nnc(Br)n1-c1ccccc1S2,-52.5
5,O=C(NC1CCCC1)C(c1ccncc1)N(C(=O)c1ccco1)c1ccc(Cl)cc1 (stereo not shown),-4.59
6,CSc1nc(=S)n(-c2ccccc2)c(C)c1C(C)=O,11.9
7,CC1CCN(S(=O)(=O)c2ccc3ncn(CC(=O)N(C)Cc4ccccc4)c(=O)c3c2)CC1,-61.7
8,Cc1ccccc1CC(=O)N(CCN(C)C)CC1CCCN(Cc2ccccc2F)C1 (stereo not shown),1.19
9,CCCN(CCC)S(=O)(=O)c1cc(Br)cc2c1N(C(=O)CC)CC2,-2.75
10,COc1ccccc1NC(=O)c1ccc(NS(=O)(=O)c2ccc(F)c(F)c2F)cc1,-6.5
11,O=C(C1CCCCC1)N1CCCc2ccccc21,-5.03
12,COc1ccc(C=C(c2nc3ccccc3s2)c2nc3ccccc3s2)cc1O,3.94
13,CC(C)CCN1CCN(Cc2nc(-c3ccccc3)cs2)CC1CCO (stereo not shown),-62.7
14,O=C(O)Cc1nc2nc3c(c(=O)n2[nH]1)CCCC3,16.3
15,COC(=O)CN(c1ccc(Cl)cc1C)S(C)(=O)=O,13.9
16,CSCCC1NC(=O)N(CC(=O)N2CCc3ccccc3C2)C1=O (stereo not shown),-1.18
17,O=C(O)Cc1csc(-c2cccc(F)c2)n1,19.1
18,COc1ccc2c(c1)OC[C@H]1[C@H]2N2C(=O)CN(CC3CCCO3)C(=O)[C@@]2(C)[C@H]1c1ccccc1 (stereo partly shown),-1.62
19,COc1ccc(/C=N/NC(=O)Cc2csc(Nc3cccc(C(F)(F)F)c3)n2)cc1C,10.7
20,O=c1ccnc(SCCc2ccc([N+](=O)[O-])cc2)[nH]1,-34
21,CC(C)C(NC(=O)CCNC(=O)c1ccccc1Cl)c1nc2ccccc2[nH]1 (stereo not shown),-9.36
22,CCN(CC)P(=O)(Nc1ccc([N+](=O)[O-])cc1)c1c(C)nn(CCC#N)c1NC(=O)c1ccc(Cl)cc1Cl (stereo not shown),3.17

row,Structure (SMILES),"hERG current change (%, negative = inhibition) at 10uM [%]"
1,CN(Cc1cc2ccccc2[nH]c1=O)C(=O)C1CCCCC1,-71.6
2,CCOC(=O)C1=C(C)NC(=O)/C1=C\N(C)C,19
3,O=C(c1cccnc1)N1c2ccccc2Sc2ccccc21,-18.1
4,COc1ccc(C(O)P(=O)(OCC(C)C)c2ccc(N(C)C)cc2)c(OC)c1 (stereo not shown),-3.56
5,O=C(NCc1ccccc1)c1cccc(S(=O)(=O)N2CCOCC2)c1,0.662
6,Cc1ccccc1C(=O)NC(=S)Nc1ccc2[nH]c(=O)[nH]c2c1,23.1
7,CCc1ccc(NC(=O)NCCCN2CCCC2=O)cc1,0.255
8,CC(C)C1CC(c2csc(N)n2)CCO1 (stereo not shown),18.8
9,COc1ccc(CN(C(=O)c2cccs2)c2nccs2)cc1OC,-10.9
10,CC1=C(C(=O)N2CCN(C(=O)c3ccco3)CC2)C2(CCC(C)CC2)OC1=O (stereo not shown),-63.8
11,O=C(COC(=O)c1ccc(S(=O)(=O)Nc2ccccc2)cc1)NCC1CCCO1 (stereo not shown),1.33
12,O=C(Nc1ccc(Br)cc1Br)C1CC(=O)N(Cc2ccccc2)C1 (stereo not shown),10.7
13,Cc1ccc(NC(=O)CSc2nnc(-c3ccccn3)n2N)cc1F,-48.5
14,Cc1c(NC(=O)c2ccccc2NC(=O)COc2ccccc2)cccc1C(=O)O,14.2
15,O=C(C1CCCN(S(=O)(=O)c2cc(Cl)ccc2Cl)C1)N1CCCCCC1 (stereo not shown),-62.4
16,CCN(CC)S(=O)(=O)c1ccc(NS(=O)(=O)c2cccc(C)c2)cc1,-20.4
17,COc1ccc2c(C)c(CC(=O)N3C[C@H]4C[C@@H](C3)c3cccc(=O)n3C4)c(=O)oc2c1C,-3.48
18,COc1ccc(OCC(O)Cn2c(N3CCCCC3)nc3c2c(=O)[nH]c(=O)n3C)cc1 (stereo not shown),-5.73
19,CCc1nnc(NC(=O)CSc2nnc(-c3ccc(S(=O)(=O)N4CCCC4)cc3)n2CC)s1,8.86
20,O=C(OCC(=O)N1CCN(C(=O)c2ccco2)CC1)c1ccccc1O,-18.2
21,COc1ccc2c(c1)c1c3n2CCN(C)C3=NCC1.Cl,-67.7
